± gives the standard deviation of the averaged measurements. Over roughly 33,000 sequences, “E-score (rank enrichment, -0.5 to 0.5)” has its median near -0.0028; the highest 2% begin near 0.23. What follows is part of a selection rich in the highest values, with near analogues and random picks from the rest.

The record followed here is the supplement of paper PMC12636033.

The test has as its system 2Sb-muMax20 (muMax20 with two 1,3-bis(methyl)benzene Cys staples, A13C/A17C and Q88C/A92C, C-terminal Lys). Briefly: PBM 8-mer E-score (E-score (rank enrichment, -0.5 to 0.5)); higher = stronger preferential binding. The procedure:
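Protein binding microarray (universal PBM chip covering all 10-mers in fixed probe flanks) with chemically synthesized human Max(13-93) bHLH-LZ analogs (not full-length Max) bearing noncanonical residues (hArg, Tha, Aib, Nle at 65) and aromatic Cys staples. Read-out per 8-mer (and its reverse complement): E-score (rank-based enrichment, -0.5 to 0.5) and Z-score of median probe intensity.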
As for AATGGGGA, the “PBM 8-mer E-score” value was 0.143 ± 0.0043.
The result for CACTATTA reads 0.133 ± 0.036; that for ACCCAAAA, -0.0026 ± 0.17.
On to CAAATTCC, for which the “PBM 8-mer E-score” value was 0.117 ± 0.042.
In the case of ACCTATAT, the “PBM 8-mer E-score” value came to 0.233 ± 0.0084.
In the case of CCGTATCG it was -0.0355 ± 0.019; in that of AACCCTCT, -0.0379 ± 0.0099; in that of CCCACGCC, -0.189 ± 0.095.
In the case of GCTACCCC it was -0.0378 ± 0.075.
The result for GATGTATA reads 0.0803 ± 0.029; that for CGTATCTA, -0.126 ± 0.083; that for GATAGGGA, -0.111 ± 0.072.
Regarding CCGTAACC, the “PBM 8-mer E-score” value was -0.243 ± 0.07.
GATAATAC: the “PBM 8-mer E-score” value was found to be 0.234 ± 0.042.
Consider AGCTTCTC, for which the “PBM 8-mer E-score” value is 0.245 ± 0.00095.
The result for CGACGCAG reads -0.238 ± 0.017; that for ACTATGCC, 0.101 ± 0.025; that for ATGCCGCA, 0.0568 ± 0.0082.
In the case of GATGGCAA it was 0.242 ± 0.012.
AAGCCCAA: the “PBM 8-mer E-score” value was found to be 0.14 ± 0.085.
In the case of GATTGCCC it was -0.0998 ± 0.019.
The result for ATCGGCCC reads 0.0612 ± 0.096.
The result for AGCGAAAA reads 0.212 ± 0.006; that for GCAGGTGA, -0.000525 ± 0.049; that for AAAACCCA, 0.145 ± 0.034.
For the sequence CATTAGAA, the “PBM 8-mer E-score” value is 0.00421 ± 0.034.
In the case of AAATCGAC it was 0.0123 ± 0.035.
Take CATGTAGC: the “PBM 8-mer E-score” value came to 0.084 ± 0.043.
The result for CCTTATAC reads 0.175 ± 0.015; that for ATGAGGCA, 0.0329 ± 0.044; that for GGTGCCGA, -0.189 ± 0.027.
The result for GTACAAAC reads 0.028 ± 0.04; that for CACGTGAG, 0.186 ± 0.016; that for GACCCACA, 0.0373 ± 0.043.
In the case of GGGGATTA it was 0.278 ± 0.013; in that of ACGCGCGG, 0.178 ± 0.038.
Regarding TACCCCAA, the “PBM 8-mer E-score” value is 0.29 ± 0.036.
For ATCGTTAG, the “PBM 8-mer E-score” value was -0.0184 ± 0.067.
Consider ATAGATAC, for which the “PBM 8-mer E-score” value was 0.239 ± 0.02.
The result for ACAGATTA reads -0.0104 ± 0.027.
In the case of AAGGTTCC it was -0.178 ± 0.069; in that of GTTTTGTA, 0.279 ± 0.035; in that of CAAAAACA, 0.00439 ± 0.066.
Consider AAGCCTGA, for which the “PBM 8-mer E-score” value worked out at -0.17 ± 0.034.
As for CAACCCTA, the “PBM 8-mer E-score” value is 0.019 ± 0.059.
The result for CAATAAAA reads 0.284 ± 0.016.
AATAAAAA: the “PBM 8-mer E-score” value is 0.187 ± 0.046.
Regarding CTTAACTC, the “PBM 8-mer E-score” value was 0.0502 ± 0.01.
The result for GAAGGAGA reads 0.278 ± 0.031; that for ATTCATAG, 0.0979 ± 0.039; that for ATATGAAA, 0.268 ± 0.017.
In the case of AGCGCTCG it was -0.0768 ± 0.062; in that of AAAGCATG, 0.181 ± 0.039.
Turning to GTTAACTA, the “PBM 8-mer E-score” value was 0.207 ± 0.1.
In the case of ATCACGCA it was -0.037 ± 0.094; in that of GGTATAGA, 0.0611 ± 0.0045; in that of AGTCATTC, 0.129 ± 0.077.
For ATGGTGCA, the “PBM 8-mer E-score” value is 0.196 ± 0.05.
In the case of AGCGGTAA it was -0.128 ± 0.0078; in that of ATTTCAGG, -0.054 ± 0.037; in that of CCCTGAGC, 0.0168 ± 0.058.
In the case of GTACGCAA it was -0.0811 ± 0.049.
In the case of CAGGAATA it was -0.0263 ± 0.13; in that of ACATGTGC, 0.167 ± 0.0089; in that of CTTGGGGA, 0.269 ± 0.046.
With CAGGAAAC, the “PBM 8-mer E-score” value was -0.0883 ± 0.035.
In the case of CCAATTAA it was 0.159 ± 0.045; in that of ATATCCCC, 0.339 ± 0.025; in that of GAACTATC, 0.0395 ± 0.014.
The result for ACTTTCTC reads 0.0106 ± 0.018; that for TCGGGCAA, -0.0563 ± 0.02.
In the case of ACGTGTTC it was 0.103 ± 0.017.
As to GTGCAATA, the “PBM 8-mer E-score” value is 0.118 ± 0.07.
Turning to ACCCATAA, the “PBM 8-mer E-score” value turned out to be 0.25 ± 0.023.
In the case of ATATTACA it was 0.173 ± 0.13.
For the sequence ACCGCCGG, the “PBM 8-mer E-score” value is -0.212 ± 0.076.
AAAGAATG: the “PBM 8-mer E-score” value turned out to be 0.0117 ± 0.014.
The result for ACAATACC reads 0.247 ± 0.01.
The result for CACTTGGG reads 0.176 ± 0.012; that for GAAGGCGC, -0.0372 ± 0.063; that for AATAGTTA, 0.166 ± 0.0059.
In the case of ATTATACC it was 0.237 ± 0.011; in that of CACACTAG, 0.0294 ± 0.013; in that of ACACTACG, 0.0974 ± 0.045.
As for CAACACCG, the “PBM 8-mer E-score” value was -0.202 ± 0.036.
In the case of CAAATACC it was 0.0305 ± 0.029; in that of ACATAACA, 0.107 ± 0.034.
